Screening results deposited in PubChem by several laboratories.
Beta apoptosis – beta cell apoptosis inhibition; INS-1E cytokine-induced death, ATP luminescence, 48 h; percent of positive-control rescue, neutral wells zero; AID 435005; protection from apoptosis, % (no concentration beside the values); 300,000 tested, 0.8% active;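 active = Every replicate reaches about 75%, or at least half do and their mean reaches it too, limit read from the data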;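 also: 0% = cytokine-treated negative control wells and 100% = positive control rescue; higher means more ATP so stronger rescue from cytokine killing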
Gli-Sufu antag – Gli-Sufu pathway antagonism; Sufu-KO-LIGHT fibroblasts, Gli luciferase reporter luminescence; inhibition, % at 5 µM; 340,000 tested, 0.74% active; AID 588413;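 active = inhibition above about 55%, limit read from the data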;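 also: 0% = DMSO-treated cells and 100% = wells with medium but no cells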
697 NFkB inh – lowers PMA/ionomycin-induced NF-kB signal in 697 B cells; AID 435022; 330,000 tested, 0.33% active; inhibition, % at 4 µM; 697 B-cell NF-kB luciferase reporter, 16 h; in the data active = inhibition above about 35%
Jurkat NFkB inh – lowers PMA/ionomycin-induced NF-kB signal in Jurkat cells | AID 435003 | PMA/ionomycin-induced NF-kB luciferase reporter, luminescence | inhibition, % at 4 µM | 330,000 tested, 0.53% active; in the data active = inhibition above about 50%
Mdm2 MdmX PPI – disrupts the human Mdm2-MdmX interaction. SaOS-2 split-luciferase Mdm2/MdmX complementation, luminescence. inhibition, % at 8 µM. 330,000 tested, 3% active. AID 485346;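 active = inhibition of at least 50% at 8 µM in the primary screen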
Target sequence (O15151 whole entry, looked up): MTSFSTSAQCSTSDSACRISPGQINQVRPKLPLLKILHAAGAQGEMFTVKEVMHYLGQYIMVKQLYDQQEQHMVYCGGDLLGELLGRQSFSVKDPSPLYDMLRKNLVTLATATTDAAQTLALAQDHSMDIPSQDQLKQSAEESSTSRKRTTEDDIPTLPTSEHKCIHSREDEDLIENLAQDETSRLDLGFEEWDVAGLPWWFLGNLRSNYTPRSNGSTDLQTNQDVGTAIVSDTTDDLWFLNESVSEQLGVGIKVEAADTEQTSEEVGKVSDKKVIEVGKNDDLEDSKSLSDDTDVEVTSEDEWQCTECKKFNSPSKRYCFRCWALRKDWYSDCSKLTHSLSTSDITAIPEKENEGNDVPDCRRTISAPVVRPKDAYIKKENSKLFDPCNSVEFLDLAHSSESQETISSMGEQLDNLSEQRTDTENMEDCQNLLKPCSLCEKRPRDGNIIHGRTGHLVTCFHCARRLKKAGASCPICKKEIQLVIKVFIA
Target sequence (Q00987 whole entry, looked up): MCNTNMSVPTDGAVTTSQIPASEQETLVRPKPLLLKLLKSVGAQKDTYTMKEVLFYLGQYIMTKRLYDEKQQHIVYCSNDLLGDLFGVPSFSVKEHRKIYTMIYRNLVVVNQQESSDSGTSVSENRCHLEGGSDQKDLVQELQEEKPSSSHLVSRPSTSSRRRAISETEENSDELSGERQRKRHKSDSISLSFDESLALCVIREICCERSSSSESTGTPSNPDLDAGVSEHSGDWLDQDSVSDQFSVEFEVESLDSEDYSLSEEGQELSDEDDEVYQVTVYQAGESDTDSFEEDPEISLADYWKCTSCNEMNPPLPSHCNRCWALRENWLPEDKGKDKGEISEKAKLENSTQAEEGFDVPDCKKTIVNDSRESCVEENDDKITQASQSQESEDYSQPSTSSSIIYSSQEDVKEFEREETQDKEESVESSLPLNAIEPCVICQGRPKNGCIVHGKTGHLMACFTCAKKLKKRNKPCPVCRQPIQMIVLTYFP
Mdm2 MdmX conf – human Mdm2/MdmX binding inhibition, confirmed | shares compounds with Mdm2 MdmX PPI | luminescent assay | 10,000 tested, 55% active | AID 489028 | inhibition, % at 8 µM; in the data active = inhibition above about 40%
Full FLuc ctr – inhibits full-length luciferase, flagging false Mdm2/MdmX hits; shares compounds with Mdm2 MdmX PPI; inhibition, % at 8 µM; 6,200 tested, 77% active; SaOS-2 full-length luciferase counterscreen, luminescence;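 active = mean inhibition at 8 µM reaching about 37%, which flags the compound as non-specific, limit read from the data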;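 also: p53-null SaOS-2 cells with luciferase driven by a doxycycline-inducible promoter; compound on cells about two nights before reading with doxycycline added after day one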
Active calls of the source: *; x = no result shown. Only some compounds are listed: those with a hit (about 4% of all), similar ones and a draw of the others.

SMILES	Beta apoptosis	Gli-Sufu antag	697 NFkB inh	Jurkat NFkB inh	Mdm2 MdmX PPI	Mdm2 MdmX conf	others
O=C1/C(=C/c2ccccn2)COc2ccccc21	0	-8	0	-15	2	x
CN(C)S(=O)(=O)c1ccc(NC(=O)CN2CCCc3ccccc32)cc1	-5	-25	9	6	-2	x
N#Cc1ccccc1NC(=O)c1ccccc1OCC(=O)Nc1ccc2c(c1)oc1ccccc12	5	-1	16	13	62*	11
Cc1ccc(C)c(CN2CCC(CNC(=O)Nc3ccc(Br)cc3F)CC2)c1	7	12	9	6	56*	44*	Full FLuc ctr=69*
O=C1C=C(c2cccs2)C[C@H](c2ccccc2)[C@H]1n1nnc([N+](=O)[O-])n1	101*	0	20	-10	74*	54*	Full FLuc ctr=172*
COc1cc(/C=C(\C#N)C(=O)N2CCOCC2)ccc1OCc1ccccc1	-2	-1	8	-24	-32	x
Cc1cc(C)cc(C(=O)NCC(=O)OCN2C(=O)c3ccccc3C2=O)c1	-3	-5	6	-15	4	x
Nc1ccccc1C(=O)NNC1=C(C(=O)C(F)(F)F)CCC1	-13	4	-91	38	53*	49*	Full FLuc ctr=148*
C[C@@]12CCC=C[C@H]1[C@H](c1ccc3ccccc3c1/C=C/c1ccccc1)N(Cc1ccccc1)C2=O	13	25	12	1	65*	15
CCCCCCN(C(=O)CCCCCN1C(=O)NC(c2cccc([N+](=O)[O-])c2)C(C(=O)OCc2ccccc2)=C1C)C(C(=O)NCCCC)c1ccc(OCC(=O)OC)c(C(=O)OC)c1 (centres undefined)	0	x	-1	13	85*	-14
O=c1c2c3c(sc2nc(N2CCNCC2)n1-c1cccc(Cl)c1)CCCCC3	5	x	-24	-29	67*	27
Cc1[nH]c2ccccc2c1/C=C/c1nc2ccccc2c(=O)n1-c1ccc([N+](=O)[O-])cc1	7	22	-65	31	64*	-16
COc1cccc(CCc2nnc(CCC(=O)N3CCN(Cc4ccccn4)CC3)o2)c1	0	-12	3	-8	7	x
Cc1ccc(/C=C2/Sc3ccc(C(=O)NCc4ccccn4)cc3NC2=O)cc1	1	-14	0	22	70*	32
COc1cc(C(=O)O/N=C(\N)Cc2ccc([N+](=O)[O-])cc2)cc(OC)c1OC	12	8	-56	26	85*	70*	Full FLuc ctr=70*
O=C(Nc1cc([N+](=O)[O-])ccc1Cl)C(Sc1ccccc1)c1ccccc1 (centres undefined)	5	1	11	-6	14	x
CCn1c(=O)oc2cc(NC(=O)CCl)ccc21	2	17	4	8	66*	32
COc1ccc(-c2csc3nc(C(C)(C)C)oc(=O)c23)cc1OC	-1	5	-11	2	13	x
Cn1nnnc1Sc1ncnc2scc(-c3cccc(F)c3)c12	5	28	-51	-13	98*	99*	Full FLuc ctr=53*
Cc1ccc(N/N=C2\CC(=O)c3ccccc32)cc1Cl	31	x	14	8	58*	6
COc1ccc(OC)c2sc(N3CCc4ccccc4C3)nc12	-7	-3	5	2	-46	x
Cc1cccc(Oc2sc(C(=O)c3ccccc3)c(N)c2C#N)c1	-6	-4	-11	10	58*	33	Full FLuc ctr=42*
CCOC(=O)C1=C(c2ccccc2)NC(=O)NC1c1ccc(O)c(OCC)c1 (centres undefined)	-2	-8	8	9	12	x
O=C(COC(=O)c1cc2ccccc2oc1=O)Nc1ccc(F)cc1F	-4	-12	1	-36	-51	x
COCCn1c(-c2ccc(OC)cc2)cnc1N	-4	2	6	2	5	x
SMILES	Beta apoptosis	Gli-Sufu antag	697 NFkB inh	Jurkat NFkB inh	Mdm2 MdmX PPI	Mdm2 MdmX conf	others
Cc1cccc(Nc2ncnc3ccc(Br)cc23)c1	5	-10	-7	0	76*	59*	Full FLuc ctr=26
COc1cccc(/C=N/NC(=O)c2nc(-c3ccccc3)cc(-c3ccccc3)n2)c1O	8	3	-14	-16	51*	20
Cc1cc(C)c(OCC(=O)Nc2nc(-c3ccccn3)cs2)c(C)c1	1	-3	-9	-2	53*	33	Full FLuc ctr=46*
CCOC(=O)c1c(C)[nH]c(C(=O)N/N=C/c2cccc(OC)c2)c1C	0	-10	-1	9	53*	39
COc1ccc(Nc2nc(N)c([N+](=O)[O-])c(N3CCCC3)n2)cc1	-1	4	-6	23	25	x
CCC(=O)N1CCc2cc(S(=O)(=O)N3CCN(c4cc(C)ccc4C)CC3)ccc21	-2	28	-4	-5	20	x
O=C(COc1ccccc1)Nc1ccc(Cl)cn1	1	-1	-7	-39	-21	x
COc1ccc(C2=Nn3c(nnc3-c3ccc(OC)cc3)SC2)cc1	3	25	x	x	x	x
COc1cccc(NC(=O)c2nnn(CC(=O)Nc3cc(C)cc(C)c3)c2N)c1	x	-27	2	-2	74*	4
CCOC(=O)C1CCCCN1C(=O)c1oc2c(Cl)cc(C)cc2c1C (centres undefined)	x	9	-7	-1	-33	x
Cc1c(Cc2ccc3c(c2)OCO3)sc(NC(=O)c2ccc3ccccc3c2)c1C(N)=O	27	-7	3	-19	80*	-11
Cc1ccccc1-c1nc(CN2CCC(C(=O)NCCC3=CCCCC3)CC2)c(C)o1	6	10	-2	3	58*	34	Full FLuc ctr=76*
COc1cccc(O)c1CN1CCC(C(=O)Nc2ccc(-c3cccc(C)c3)cc2)CC1	x	40	-30	-10	81*	40*	Full FLuc ctr=90*
Cc1ccc(CNC(=O)c2ccc3c(=O)n4c(-c5ccc(C)cc5)csc4nc3c2)cc1	11	6	18	-1	57*	44*	Full FLuc ctr=90*
NC(=O)c1ccc(NC(=O)C2CCCC2)cc1	-4	49	-18	-8	19	x
COc1cc(CNC(=O)c2cccc(COc3ccc(Cl)cc3)c2)cc(OC)c1	-1	-102	-97	-21	-74	x
CCCc1c(NC(=O)Nc2ccc(F)cc2)cnn1-c1ccc(Cl)cc1	2	-16	-113	-9	61*	32
C/C(=N\NC(=O)c1ccncc1)c1ccc(N2CCOCC2)cc1	1	-5	0	0	-49	x
CCSCCc1nnc(NC(=O)Nc2cccc(C(F)(F)F)c2)s1	119*	3	1	22	95*	95*	Full FLuc ctr=50*
Cc1ccc(C2C3C(=O)N(c4ccccc4)C(=O)C3N3CCCN23)cc1 (centres undefined)	-10	9	-2	-13	-19	x
CCc1ccc(S(=O)(=O)Nc2cc(SCC(=O)O)c(O)c3ccccc23)cc1	-22	0	-18	0	20	x
COc1ccc(C)cc1C(=O)CCC(=O)N1CCN(c2ccccc2F)CC1	x	-5	-8	-1	14	x
